Compound activity as filed in PubChem BioAssay.
D2 PAM-1: Beta-Arrestin HTS for Positive Allosteric Modulators of the Human D2 Dopamine Receptor: Potentiators. potentiation, % (concentration not given with the values). DiscoveRx D2 beta-arrestin cells, luminescence, 90 min; 100% = 57 uM dopamine signal. actives 0.23% (n = 360,000). AID 624464, 2012. D(2) dopamine receptor (Homo sapiens), P14416; in the data active = potentiation above about 50%
Target sequence (P14416 whole entry, looked up): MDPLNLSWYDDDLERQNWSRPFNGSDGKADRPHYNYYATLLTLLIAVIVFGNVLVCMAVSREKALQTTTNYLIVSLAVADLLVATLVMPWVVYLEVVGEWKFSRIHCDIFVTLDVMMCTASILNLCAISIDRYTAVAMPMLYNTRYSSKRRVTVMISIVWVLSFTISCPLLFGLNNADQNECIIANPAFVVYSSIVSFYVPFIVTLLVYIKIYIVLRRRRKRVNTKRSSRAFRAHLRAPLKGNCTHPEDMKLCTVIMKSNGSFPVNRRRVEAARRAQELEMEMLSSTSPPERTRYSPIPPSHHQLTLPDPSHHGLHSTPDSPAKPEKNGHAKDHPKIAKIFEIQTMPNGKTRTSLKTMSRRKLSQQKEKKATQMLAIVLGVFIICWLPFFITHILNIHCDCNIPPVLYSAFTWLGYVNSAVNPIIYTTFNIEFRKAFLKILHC
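PathHunter D2 cells, attached overnight at 37 deg C, received compound in DMSO plus dopamine at EC20 (50 nM final) for 90 min at 37 deg C. Beta-arrestin recruitment was read as luminescence after 1 h with detection reagent at ambient temperature.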
D2 ag-1: Beta-Arrestin HTS for Positive Allosteric Modulators of the Human D2 Dopamine Receptor: Agonists; actives 0.084% (n = 360,000); D(2) dopamine receptor (Homo sapiens), P14416; DiscoveRx PathHunter D2 beta-arrestin, luminescence, 90 min; 100% = 57 uM dopamine signal; AID 624465, 2012; activation, % (no concentration beside the values); in the data active = activation above about 40%
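DiscoveRx PathHunter D2 beta-arrestin cells (2,100/well) attached overnight, then compound-stimulated 90 min at 37 C in HBSS/10 mM HEPES/0.1% Tween-20 buffer; beta-galactosidase complementation read by luminescence after 1 h at ambient temperature. Dopamine 57 uM final (EC100) as control.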
D2 ag-2: HTS Assay for Allosteric Agonists of the Human D2 Dopamine Receptor: Primary Screen for Agonists. actives 0.53% (n = 340,000). HEK293 T-REx D2 cells, calcium flux agonist mode. activation, % at 2 µM. D(2) dopamine receptor (Homo sapiens), P14416;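 active = activation over 3 SD above normal in the single-dose calcium agonist read, cut at about 30% in these data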; also: 0% is about no effect
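Calcium-flux readout, 1 cycle/sec over 180 s following compound pin transfer, in inducible HEK293 Trex D2 cells (force-coupled); dopamine controls included. Positive calcium responses during this window marked compounds as potential agonists.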
D2 antag: HTS Assay for Allosteric Antagonists of the Human D2 Dopamine Receptor: Primary Screen for Antagonists. AID 485344, 2010. inhibition, % at 10 µM. actives 2% (n = 340,000). HEK293 TREx D2 cells, calcium flux, dopamine EC80; in the data active = inhibition above about 30%; inactive = below that, where a call was filed; also: 0% is about no effect
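Calcium mobilization kinetics were recorded at 1 s intervals in tetracycline-induced HEK293 T-REx D2 cells, first for 180 s after compound addition and then 180 s after EC80 dopamine.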
D2 PAM-2: HTS Assay for Positive Allosteric Modulators of the Human D2 Dopamine Receptor: Primary Screen for Potentiators; D(2) dopamine receptor (Homo sapiens), P14416; HEK293 T-REx D2, calcium flux, EC20 dopamine potentiation; potentiation, % at 10 µM; actives 0.34% (n = 340,000);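 active = potentiation over 3 SD above the plate norm, cut at about 30% in these data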; also: 0% is about no effect
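Tetracycline-induced HEK293 T-REx cells force-coupled to calcium signalling expressed D2; compounds were pin-added after a 10 s baseline, read kinetically 180 s, then an EC20 dopamine challenge followed with a further 180 s calcium read.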
The depositor's hits bear a star; ? = inconclusive; . = no result given. Only some compounds are listed: those with a hit (about 2.4% of all), similar ones and a draw of the others.

SMILES | D2 PAM-1 | D2 ag-1 | D2 ag-2 | D2 antag | D2 PAM-2
CCOC(=O)c1c(C)[nH]c(C)c1C(=O)COC(=O)c1ccc(O)cc1 | -2.8 | -0.3 | 3.7 | -6.7 | 12.5
COc1ccccc1OCCNC(=O)c1ccco1 | -2.5 | -4.8 | 0.5 | 1.3 | -6.0
CC1CCC2(CC1)NC(=O)c1ccccc1O2 (configuration not stated) | -1.7 | -2.6 | 0.6 | 2.2 | 31.6*
COc1ccccc1N1CCN(CCCCN2C(=O)c3ccccc3C2=O)CC1 | -34.7 | -6.9 | . | . | .
Cc1ccc2cccc(NC(=S)NC(=O)c3ccccc3)c2n1 | -12.8 | -2.6 | 0.0 | 4.4 | 33.0*
CC(=O)NC(C)CCc1ccccc1 (configuration not stated) | -3.3 | 0.3 | 0.5 | -11.3 | 8.3
CSc1nc(N2CCN(Cc3ccc4c(c3)OCO4)CC2)c2ccccc2n1 | -9.9 | 0.8 | -0.2 | 37.9* | -21.2
O=C(O)CCc1ccc(-c2ccc(Cl)cc2)n1CC(=O)Nc1ccccc1 | -4.9 | -1.2 | -2.0 | -8.6 | 35.6*
CCc1ccc2[nH]cc(S(=O)(=O)c3ccc(C(C)C)cc3)c(=O)c2c1 | . | . | 0.8 | . | -1.0
CCCc1cc(=O)[nH]c(SCC(=O)NC2CCCCCCC2)n1 | -4.8 | -1.5 | . | . | .
NC1=NC2(CCCC2)n2c(nc3ccccc32)N1 | -8.8 | -3.4 | -0.2 | 2.2 | 1.3
COc1cc(C(=O)NCC(=O)N/N=C/c2ccc(-c3cccc([N+](=O)[O-])c3)o2)cc(OC)c1OC | -11.7 | -5.9 | -1.2 | 50.1* | -23.7
COc1ccc(/C=N/NC(=O)c2ccncc2)c(OC)c1 | -1.7 | -2.8 | -0.8 | -8.7 | 5.8
O=C(O)CC(NC(=O)C12CC3CC(CC(C3)C1)C2)c1cc([N+](=O)[O-])ccc1Cl (configuration not stated) | 2.7 | -3.9 | -1.7 | 72.3* | 9.6
Cn1c(N)c(C(=O)CSc2nnnn2-c2ccccc2)c(=O)n(C)c1=O | 1.3 | 2.2 | 7.1 | 38.6* | -12.5
CC1CCN(CCCNC(=O)c2n[nH]c(=O)c3ccccc23)CC1 | -37.2 | -1.4 | 0.2 | 41.1* | -12.6
COc1cc(C2=NOC(C(=O)Nc3ccc(C)cc3)C2)cc(OC)c1OC (configuration not stated) | 9.3 | -3.0 | -0.7 | 57.1* | 10.9
CN(CC(=O)Nc1ccc(F)cc1)C(=O)COc1ccc([N+](=O)[O-])cc1Cl | -15.1 | -5.9 | 0.7 | 14.6 | 0.4
CCOc1ccc(CCNC(=O)c2sc3nc4n(c(=O)c3c2C)CCC4)cc1OCC | 5.3 | 0.7 | 0.6 | 30.2* | -9.7
Cn1ncc2c(Nc3cc(C(F)(F)F)ccc3Cl)ncnc21 | . | . | 0.9 | . | 0.1
O=C(Cn1nc([N+](=O)[O-])nc1Br)NC(c1ccccc1)c1ccccc1 | 58.0* | 4.8 | -1.4 | 6.5 | 5.3
CC(NC(=O)CCC(=O)NC(C)c1ccccc1)c1ccccc1 (configuration not stated) | -4.6 | -2.0 | 0.1 | -16.7 | -2.5
CC1CN(CCCSc2ccc(Cl)cc2)CC(C)O1 (configuration not stated) | -22.5 | -2.3 | -2.2 | 10.5 | -20.6
CCCNC(=O)c1ccc2c(=O)c(O)c(-c3ccc(F)cc3)[nH]c2c1 | 1.0 | 1.8 | . | . | .
CN(C)CCCNc1oc(-c2ccccc2Cl)nc1S(=O)(=O)c1ccccc1 | -2.0 | -2.1 | 0.9 | 86.0* | -30.8
COc1ccc(/C(N)=N/OC(=O)c2ccc(C)c([N+](=O)[O-])c2)cc1 | 132.0* | ? | 0.1 | -0.3 | -1.2
Nn1c(SCc2ccc(C(=O)O)cc2)nnc1-c1ccc(Cl)cc1Cl | -2.0 | -5.4 | -0.3 | 9.5 | 1.8
